Where “and” joins values, the source holds several entries; their conditions need not be identical. Equal entries are not always repeated. Inconclusive results are not listed. Where a call stands in place of a potency, no number is given. Calls of active or inactive are those of the source. Unless noted, calls come from the whole dose curve; as a rule, active = well fitted curve in the direction sought with a large enough effect; inconclusive = small, poorly fitted or top-dose-only effect, or another doubt; inactive = no such curve, though single readings can be large; an effect the other way counts as inactive or inconclusive.
Columns and labels:
[1] = qHTS Assay for Lipid Storage Modulators (AID 1519; calls by dose curve); conditions: Drosophila S3 cells, BODIPY lipid droplet/cell ratio, laser cytometry, cells loaded with oleic acid
How it was run: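 Cells seeded at 5,000 per well were treated with compounds over a concentration series and loaded with oleic acid (400 uM, as added). Lipid droplet fluorescence (488 nm excitation, 500-530 nm channel) was read by laser-scanning cytometry and normalized to 20 uM Triacsin C.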

[2] = target: DNA repair nuclease/redox regulator APEX1 (Homo sapiens) (UniProt P27695); experiment: qHTS Validation Assay for Inhibitors of the Human Apurinic/apyrimidinic Endonuclease 1 (APE1) (AID 1705; note: potency is the fitted concentration of half-maximal effect;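 for activity change, negative = inhibition: TAMRA fluorescence gain over two minutes as APE1 cuts a quenched THF abasic duplex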); conditions: purified APE1 endonuclease activity, fluorescence, titration; series mostly up to 57.1 µM
How it was run: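 Activity read as rising fluorescence (598 nm emission, 525 nm excitation) from incision of a TAMRA/BHQ-2 duplex carrying a THF abasic site (50 nM). Compound and enzyme sat 15 min at RT before substrate start; signal change between first and third 60-s reads.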

[3] = Counterscreen for APE1 Inhibitors: Fluorescent Dye Displacement Validation Assay (AID 1707); conditions: fluorescent dye displacement from DNA; series mostly up to 57.1 µM
How it was run: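 Compounds are scored by their ability to displace Thiazole Orange (250 nM) from a 50 nM TAMRA-tagged duplex bearing a tetrahydrofuran abasic site. Buffer is 50 mM Tris-HCl pH7.5, 50mM NaCl, 2 mM MgCl2, 0.01% Tween-20.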

[4] = target: Endonuclease 4 (Escherichia coli (strain K12)) (UniProt P0A6C1); experiment: Counterscreen for APE1 Inhibitors: qHTS Validation Assay for Inhibitors of Endonuclease IV (AID 1708); conditions: E. coli endonuclease IV, DNA cleavage fluorescence; series mostly up to 57.1 µM
How it was run: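 E. coli EndoIV at 2 nM final, preincubated 15 min at room temperature with compound, then 50 nM TAMRA/BHQ-2 THF abasic-site duplex added. Buffer: 50 mM Tris-HCl pH 7.5, 50 mM NaCl, 2 mM MgCl2, 1 mM DTT, 0.01% Tween-20. Kinetic fluorescence increase, third minus first read.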

[5] = qHTS for differential inhibitors of proliferation of Plasmodium falciparum line 7G8 (AID 1815); conditions: Plasmodium falciparum 7G8 proliferation inhibition; series mostly up to 28.7 µM;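 note: parasite growth measured after three days of incubation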; note: potency is the fitted concentration of half-maximal effect
[6] = qHTS for differential inhibitors of proliferation of Plasmodium falciparum line GB4 (AID 1816); conditions: Potency: Plasmodium falciparum GB4 proliferation inhibition; series mostly up to 28.7 µM;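 note: parasite growth measured after 72 h incubation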; note: potency is the fitted concentration of half-maximal effect
[7] = qHTS for differential inhibitors of proliferation of Plasmodium falciparum line 3D7 (AID 1876); note: potency is the fitted concentration of half-maximal effect; conditions: P. falciparum 3D7 proliferation inhibition; series mostly up to 28.7 µM
[8] = qHTS for differential inhibitors of proliferation of Plasmodium falciparum line D10 (AID 1877); conditions: series mostly up to 28.7 µM;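 note: parasites grown with compound for 72 h before DNA staining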; note: potency is the fitted concentration of half-maximal effect
[9] = qHTS for differential inhibitors of proliferation of Plasmodium falciparum line Dd2 (AID 1882); conditions: Potency: Plasmodium falciparum Dd2 proliferation inhibition; series mostly up to 28.7 µM; note: nearly all actives have a fitted effect of over 65% in size; note: potency is the fitted concentration of half-maximal effect
How it was run: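 Dd2-infected erythrocytes (0.3% parasitemia, 2.5% hematocrit final) incubated with compound 72 h at 37 C, 5% CO2; lysed with saponin/Triton buffer containing SYBR Green I, incubated overnight in the dark, then read by fluorescence (485/535 nm). Normalized to 0.29 uM artemisinin and DMSO.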

[10] = qHTS for differential inhibitors of proliferation of Plasmodium falciparum line W2 (AID 1883); conditions: Potency: Plasmodium falciparum W2 proliferation inhibition; series mostly up to 28.7 µM;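 note: parasites grown with compound for 72 h before lysis and staining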; note: potency is the fitted concentration of half-maximal effect
[11] = measured here: cell count channel max response
[12] = measured here: lipid channel max response

DNA repair nuclease/redox regulator APEX1 (Homo sapiens), sequence (P27695 whole entry, looked up): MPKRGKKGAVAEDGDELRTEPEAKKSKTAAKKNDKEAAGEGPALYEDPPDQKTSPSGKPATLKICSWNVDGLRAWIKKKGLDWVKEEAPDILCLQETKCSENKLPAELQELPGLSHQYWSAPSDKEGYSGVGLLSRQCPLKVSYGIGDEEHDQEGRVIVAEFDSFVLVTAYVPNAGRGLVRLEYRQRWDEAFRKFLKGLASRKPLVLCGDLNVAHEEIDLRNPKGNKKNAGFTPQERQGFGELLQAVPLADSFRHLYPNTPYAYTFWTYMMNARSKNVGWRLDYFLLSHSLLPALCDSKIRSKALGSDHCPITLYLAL

| SMILES | activity change, negative = inhibition ([1]; at 57.5 µM (top of the series)) | max response [1, 11] | max response [1, 12] | Potency [2] | Potency [3] | Potency [4] | Potency [5] | Potency [6] | Potency [7] | Potency [8] | Potency [9] | Potency [10] | activity change, negative = inhibition ([1]; at 25.7 µM (top of the series)) |
| --- | --- | --- | --- | --- | --- | --- | --- | --- | --- | --- | --- | --- | --- |
| N[C@@]1(C(=O)O)CC[C@@H](C(=O)O)C1 | -2.99% (inactive) | -46.9% | -46.9% | inactive | inactive | inactive | inactive | inactive | inactive | inactive | inactive | inactive | – |
| O=C(O)c1cc[c]([Hg][Cl])cc1 | 1.37% (inactive) | -16.6% | -15.1% | inactive | inactive | inactive | 3.16 µM (active) | 2.51 µM (active) | 2.24 µM (active) | 1.12 µM (active) | 11.2 µM (active) | 1.41 µM (active) | – |
| COc1ccc(OC)c(C(O)C(C)N)c1 (stereo not drawn) | 12.3% (inactive) and -2.22% (inactive) | 8.8% and 28.9% | 25.1% and 26.8% | inactive | inactive | inactive | inactive | inactive | inactive | inactive | inactive | – | – |
| CCCN(CCC)[C@@H]1CCc2cccc(O)c2C1 | -3.59% (inactive) and 3.17% (inactive) and -3.25% (inactive) | 0.992% and 13.8% and 35% | -2.21% and 19.9% and 27.7% | inactive | inactive | inactive | 3.55 µM (active) | 3.16 µM (active) | 10 µM (active) | 10 µM (active) | 8.91 µM (active) | 2.51 µM (active) | – |
| CCCN(CCC)CCc1c[nH]c2ccc(C(N)=O)cc12 | 1.01% (inactive) | -28.4% | -33.9% | inactive | inactive | inactive | inactive | inactive | inactive | inactive | inactive | – | – |
| O=c1ccc2[nH]cc(C3=CCNCC3)c2[nH]1 | 9.75% (inactive) | 9.34% | 20.6% | – | – | – | – | – | – | – | – | – | – |
| O=C1C=CC(=O)C=C1 | 0.0539% (inactive) | -25.7% | -24.4% | 14.1 µM (active) | inactive | inactive | inactive | inactive | inactive | inactive | inactive | inactive | – |
| CC1OC1P(=O)(O)O (stereo not drawn) | 3.73% (inactive) | 11.8% | 19.6% | inactive | inactive | inactive | inactive | inactive | inactive | inactive | inactive | inactive | – |
| CN1[C@@H]2CC[C@H]1CC(OC1c3ccccc3CCc3ccccc31)C2 (stereo partly drawn) | – | -5.63% | -11.3% | – | – | – | – | – | – | – | – | – | -3.36% (inactive) |
| CCC1(C)CC(=O)NC(=O)C1 | – | -7.91% | -9.15% | – | – | – | – | – | – | – | – | – | -1.02% (inactive) |
| C=CCN1CC[C@]23c4c5ccc(O)c4O[C@H]2/C(=N/NC(=O)c2ccccc2)CC[C@@]3(O)[C@H]1C5 | -1.45% (inactive) | -18.8% | -20.5% | inactive | inactive | inactive | 10 µM (active) | 8.91 µM (active) | 10 µM (active) | 3.16 µM (active) | – | 3.16 µM (active) | – |
| C[N+]1(C)CCC(OC(=O)C(c2ccccc2)c2ccccc2)CC1 | -1.55% (inactive) and -0.573% (inactive) | 3.78% and -17.3% | 1.6% and -18% | inactive | inactive | inactive | 8.91 µM (active) | 12.6 µM (active) | 3.16 µM (active) | 7.08 µM (active) | – | 3.98 µM (active) | – |
| CC(N)Cc1c[nH]c2ccc(O)cc12 (stereo not drawn) | -0.0169% (inactive) | 8.43% | 9.94% | inactive | inactive | inactive | inactive | inactive | inactive | inactive | inactive | inactive | – |
| N[C@@H](Cn1oc(=O)[nH]c1=O)C(=O)O | 3.82% (inactive) | 22.6% | 26.9% | inactive | inactive | inactive | inactive | inactive | inactive | inactive | inactive | inactive | – |
| [N-]=[N+]=CC(=O)OCC(N)C(=O)O (stereo not drawn) | 10.5% (inactive) | 14.1% | 29.9% | – | – | – | – | – | – | – | – | – | – |
| O=[N+]([O-])c1cc(O)c(O)c([N+](=O)[O-])c1 | 9.72% (inactive) and 0.381% (inactive) | 15.9% and 33.6% | 26.8% and 29.7% | inactive | inactive | inactive | inactive | inactive | inactive | inactive | inactive | inactive | – |
| CCCC(C)C1(CC)C(=O)NC(=O)NC1=O (stereo not drawn) | 5.49% (inactive) | -11.5% | -3.32% | – | – | – | – | – | – | – | – | – | – |
| CCCN(CCC)C1CCc2cccc(O)c2C1 (stereo not drawn) | -0.917% (inactive) | -31.4% | -33.3% | inactive | inactive | inactive | inactive | inactive | inactive | inactive | inactive | inactive | – |
| Clc1ccc(Cl)cc1 | 0.214% (inactive) | 8.86% | 11.5% | – | – | – | – | – | – | – | – | – | – |
| C=CCC1(C(C)CCC)C(=O)N=C(S)NC1=O (stereo not drawn) | 5.57% (inactive) | 14.6% | 20.4% | – | – | – | – | – | – | – | – | – | – |
| CC(N)Cc1ccc(O)cc1 (stereo not drawn) | 1.02% (inactive) | 11.5% | 13.9% | – | – | – | – | – | – | – | – | – | – |
| NC(N)=NOCC[C@H](N)C(=O)O | -0.661% (inactive) and -1.31% (inactive) | -2.62% and 0.126% and 38.5% | -6.68% and -0.879% and 37% | inactive | inactive | inactive | inactive | inactive | inactive | inactive | inactive | – | -2.42% (inactive) |
